The supplement of paper PMC10105736
A number with no mark means an inactive call.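 The calls were made as follows: active = MAPPIT score above the 99th percentile of random reference set scores in the same batch; inactive = at or below it.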

Assays:
Experiment in all cases: MAPPIT interaction score (arbitrary units); higher = stronger binary interaction signal, active = hit call of the paper
[1] = molecular target: MagR; settings: MAPPIT configuration: N-N; pair source set: Lit-BS-16
[2] = molecular target: Polr1B; settings: MAPPIT configuration: N-N; pair source set: DPIM
[3] = molecular target: pav; settings: MAPPIT configuration: N-N; pair source set: DPIM
[4] = molecular target: Mettl14; settings: MAPPIT configuration: N-N; pair source set: DPIM
[5] = molecular target: Rnmt; settings: MAPPIT configuration: N-N; pair source set: DPIM
[6] = molecular target: Mkk4; settings: MAPPIT configuration: N-N; pair source set: DPIM
[7] = molecular target: Orai; settings: MAPPIT configuration: N-N; pair source set: DPIM
[8] = molecular target: Mpcp2; settings: MAPPIT configuration: N-N; pair source set: Lit-BS-16
[9] = molecular target: mod(mdg4); settings: MAPPIT configuration: N-N; pair source set: Lit-BS-16
[10] = molecular target: Mzt1; settings: MAPPIT configuration: N-N; pair source set: RRS
[11] = molecular target: ND-ACP; settings: MAPPIT configuration: N-N; pair source set: Lit-BS-16
[12] = molecular target: Naa30A; settings: MAPPIT configuration: N-N; pair source set: Curagen_high_conf
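Also: HEK293T cells with Epo stimulation, STAT-responsive firefly luciferase reporter, fold induction versus unstimulated cells divided by the larger fold induction of two negative controls lacking either bait or prey.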

B1: Hakai (protein)
chain: MDTEEVKRGRGRGRGTRARGRGRGRGRGRGKKIDDSSIADAAALAASSCAALEDSPGRLDASEDSVMQELDKDGELETPGALEEPLPHGALGAVAASGNMTPATQQPQVLQQVPPPVMSQTTISLSLARAVDMEADISQLEAPTFTTLSRGPPEPMLRLKWNHKVSLIGEKVLNPMIHCCDQCDKPILVYGRMIPCKHVFCLKCARAEPIKSCPRCTDKVLRVEQSGLGTVFMCTHGGSRYGSSGCRRTYLSQRDLQAHINHRHVAPQPPPLQPQPQLSAMAEQPKMTDLGGVGLGLELHKQRKLSESSVPISVSASIASRPVLSRLPLTGGVGNIGSIGSIPPPGSAAAAQNAIHGGHSTLTLANLTRINNANAQECHQGKASLHHTLKKGTPHQSESVADASYYSSVLASFGSAAGNPGSGPPGGGATAAAQPANPSGSHSAVGPGALIGGSTDAPTGGSSGNWQQSQYYR
[1]
  MAPPIT interaction score: 2.01
[2]
  MAPPIT interaction score: 0.0868
[3]
  MAPPIT interaction score: 0.0448

B2: Hsp23 (protein)
chain: MANIPLLLSLADDLGRMSMVPFYEPYYCQRQRNPYLALVGPMEQQLRQLEKQVGASSGSSGAVSKIGKDGFQVCMDVSHFKPSELVVKVQDNSVLVEGNHEEREDDHGFITRHFVRRYALPPGYEADKVASTLSSDGVLTIKVPKPPAIEDKGNERIVQIQQVGPAHLNVKENPKEAVEQDNGNDK
[4]
  MAPPIT interaction score: 1.35
[5]
  MAPPIT interaction score: 1.27

B3: porin (protein)
chain: MAPPSYSDLGKQARDIFSKGYNFGLWKLDLKTKTSSGIEFNTAGHSNQESGKVFGSLETKYKVKDYGLTLTEKWNTDNTLFTEVAVQDQLLEGLKLSLEGNFAPQSGNKNGKFKVAYGHENVKADSDVNIDLKGPLINASAVLGYQGWLAGYQTAFDTQQSKLTTNNFALGYTTKDFVLHTAVNDGQEFSGSIFQRTSDKLDVGVQLSWASGTSNTKFAIGAKYQLDDDASVRAKVNNASQVGLGYQQKLRDGVTLTLSTLVDGKNFNAGGHKIGVGLELEA
[6]
  MAPPIT interaction score: 1.64
[7]
  MAPPIT interaction score: 1.31

B4: 4E-T (protein)
chain: MDTSKISARYSKVDLLALRYEGKSRQRPQCSTRLELQTLGFWKINLNTAALTVSSAYSNQNKNRLSPEADNSSLICSNSSSISSRRAMRNRERANNYYQRFVPTDSLLISGEDKDKDALSHGQPYKLNIIDHRSISSSHLMPAFAKRRFVISKGSNSEESNEGINTCASKGKAASSPSRKGSELDTAETCLNFVQPDHDQCMSSSPTFSTSRQERRIGSGRLLPRSDNWDYKNEKTVEASIENEKETSPNGSGSTSSLNQHNQSQHRSRTFSGRLVERVPEVTDRRFQYDSKKSFDRQGINNRRISGKEPFSTQSRSKRGNSYLIHEEPEWFSAGPKSQLETIDLHGFEDLEKNEERSVTEDKNNQIQQLDKNLDAQASKDEASMRNSNDSLNFREVIPSDEKKHTDENVVTSIQNSTDLGHPNKNKPIQMQPSQNPESEFNFDAFLNMHPLDNSVLSNDETGKSDSKGTSRFSRWFRQKEAANNNEFPGFRESHAQEKRGIPSVKDLEAQMIKVDMRTDLINPIAGSLCQTVQMEKPIARDTEAFKKLLQQLGSQARQHHPCNDDCRTINLSNIANHVHLESKLHQKINDGHLQQPELSVNVPTMPTSSHVFLQKRLEIQHLIQRLHCGDVSHDFLEKELDNPSTPAATKDVIATVLNEYSHSKRNPVVTGDPNIFTQQSFLQPQSVHQHYSQELHSQNTANHTINQLISHGNSPTPLAFTPTSVLRKMTADKDTQSPSTYCQNPQYHVHQQNAKQVGTRENVLEPQLTATMAVQPRMILGGGNFAIGQNNQHLSPNMSQSRNQQVLKWTSGNMQMVHGKTFGRPILKGGLNSMPHSNSALPFTAHKIEMQPIHQPHLQQQQHRFKAVQSVESNLNTESVHQNITSPVGWHQLYMQHQQQHHHTRQQLSQRVIYGEMHRQSNPQMSPPVPGFSDSSDSGNVIKANSLTSPSYQRDERISSPTNQLAQWFSPELLAKASAGKLPLLNVNQALSLEEFERSIQHSSGVVHN
[8]
  MAPPIT interaction score: 0.135
[9]
  MAPPIT interaction score: -0.246

B5: Ror (protein)
chain: MNKYSAFIVCISLVLLFTKKDVGSHNVDSRIYGFQQSSGICHIYNGTICRDVLSNAHVFVSPNLTMNDLEERLKAAYGVIKESKDMNANCRMYALPSLCFSSMPICRTPERTNLLYFANVATNAKQLKNVSIRRKRTKSKDIKNISIFKKKSTIYEDVFSTDISSKYPPTRESENLKRICREECELLENELCQKEYAIAKRHPVIGMVGVEDCQKLPQHKDCLSLGITIEVDKTENCYWEDGSTYRGVANVSASGKPCLRWSWLMKEISDFPELIGQNYCRNPGSVENSPWCFVDSSRERIIELCDIPKCADKIWIAIVGTTAAIILIFIIIFAIILFKRRTIMHYGMRNIHNINTPSADKNIYGNSQLNNAQDAGRGNLGNLSDHVALNSKLIERNTLLRINHFTLQDVEFLEELGEGAFGKVYKGQLLQPNKTTITVAIKALKENASVKTQQDFKREIELISDLKHQNIVCILGVVLNKEPYCMLFEYMANGDLHEFLISNSPTEGKSLSQLEFLQIALQISEGMQYLSAHHYVHRDLAARNCLVNEGLVVKISDFGLSRDIYSSDYYRVQSKSLLPVRWMPSESILYGKFTTESDVWSFGVVLWEIYSYGMQPYYGFSNQEVINLIRSRQLLSAPENCPTAVYSLMIECWHEQSVKRPTFTDISNRLKTWHEGHFKASNPEM
[10]
  MAPPIT interaction score: -0.491

B6: DENR (protein)
chain: MTNEDVGTNSVADRLQLGPREGVTYPIQMKYCGHCTMPIEYCEYYPEYEKCKEWLELHMPDDFERLKIEEEAAAADGTDDDKKRQKRGGKGLLRVKKKEDVPKRICVSRAARGKKKSVTVVTGLSTFDIDLKVAAKFFGTKFACGSSVTGDDEIVIQGDVKDDLFDVIPEKWAEIDEDVIEDLGDQKRT
[11]
  MAPPIT interaction score: 1.72

B7: Naa35 (protein)
chain: MYPSTLPAEADPSTMNGSSVAEPPDFQAATAAAAAAARASSLEQDEWSVGECGFLDPDVQRTMRSGSAAEDITQYPMHGWVDVTKEFHDACAELQPGELAQDMLFGLFEAMSAIEIMDPKMDVGMGFDKQDLPPPSFEAAIATGAIKLDDLTPSELIGIYDALFSCLVSWLEGNSMDQVLFTCLYLHAPAQIKDKALRVFCTAVRNLIVVIKKIIAVAAVNEEEDFQLYGNSALLAAEKAQPATVYSSLKDVEDELIRKCKKLTSTEDWMAVVHRLRFMRHLFQVIYHVEQMASNDTVDDKVDIYKILLVASEMLPGIRNTLDRGTQPEKGSDAPNPMGFSPRIHDRSQPPAFPRSIKIRDRPSSYQFLEEMISRFKYACKVTKYKDYYSALNFFIEYSKKSGQCILSRSVLQTLFSANMRMAHGKLPMKQFLRHSVQVFNSPPVLNAKHPVAADPKVQQHLENFFRYCINMNTFTQFIRICGFNRARQRDKLARLIENFDTIQVDAARLDSMMNQLANERAMEGNEPMATALKHSTHFSTWVLYNCFRAMLIFLMSGFELELYAVHEFLYIYWYPYEFLIGFLVSALTRTENILLAQEEYAEHQSKTQSGGSGAAKNRKAAKPKKNKKTQRPYRAEIVFYHALLSLCGGMYKAMGALTKDGRVRLPLSKFDNEEIRYNRRFLPFATLTSPPPVSYAEFKNVREHMMRHSVEDLYTYAAKHFDQARNVLESIQNPDQEMLDLLQIARTNFVVMNVLARGHQKEVKRQPEFDFSKHSYFPIIKLK
[12]
  MAPPIT interaction score: 3.72 (active)
